Potency data for 57 compounds are collected here from PubChem BioAssay (Tox21).

SMILES strings stand for the structures. Inconclusive results are not listed. Entries that show only a call come without a potency. The source made the active and inactive calls. The call rests on the fitted dose curve; in most records, active means well fitted cell-killing curve with a large enough effect in the repeat runs; inconclusive means weak or mixed curves, or effect the other way; inactive means flat fitted curve, though single readings scatter.

Experiment [1] is described as follows: cAMP Responsive Elements (CRE) small molecule antagonists, cell-based qHTS assay: qHTS cell viability counter screen (AID 2060913). Further: nearly all actives have a fitted effect of over 40% in size. Further: potency means the concentration at half of the fitted maximal effect. The method, boiled down: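 Viability of NKH477-stimulated (0.25 uM final) CRE-bla HEK293T cells is measured by CellTiter-Glo luminescence following 3 hrs compound exposure at 37 C.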
A general note: In qHTS, concentration-response curves come from the screen itself.

A short description of experiment [2]: cAMP Responsive Elements (CRE) small molecule agonists, cell-based qHTS assay: qHTS cell viability counter screen (AID 2060914). Further: nearly all actives have a fitted effect of over 50% in size. The method, boiled down: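 Luminescence read-out (CellTiter-Glo, 30 min RT) of ATP-based viability in CRE-bla HEK 293T cells, run in the same wells as the β-lactamase reporter assay after 3 h compound treatment at 37 °C.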

With `NS(=O)(=O)c1cc(-c2nn[nH]n2)c(NCc2cccs2)cc1Cl`, the Potency result in experiment [1] and in experiment [2] was “inactive” in each case.

For the compound `CCCCCCCC/C=C\CCCCCCCC(N)=O`, the Potency entry in experiment [1] and in experiment [2] was “inactive” in each case.

In the case of `CC(C)(C#N)Nc1nc(Cl)nc(NC2CC2)n1`, the Potency result in experiment [1] and in experiment [2] was “inactive” each time.

`CC(C)=CCC/C(C)=C/COC=O`: the Potency entry in experiment [1] and in experiment [2] was “inactive” in each case.

Take `CC(C)(C)C1(CCc2ccc(Cl)cc2)CO1` (centres undefined): the Potency entry in experiment [1] and in experiment [2] was “inactive” each time.

As to `O=C1OC(=O)c2c(Br)c(Br)c(Br)c(Br)c21`, the Potency entry in experiment [1] and in experiment [2] was “inactive” throughout.

For `CCOC(=O)CC`, the Potency entry in experiment [1] and in experiment [2] was “inactive” throughout.

For `Cc1cc2cc3c(C)cc(=O)oc3c(C)c2o1`, the Potency result in experiment [1] and in experiment [2] was “inactive” throughout.

In the case of `O=C(Cn1ccnc1[N+](=O)[O-])NCc1ccccc1`, the Potency result in experiment [1] and in experiment [2] was “inactive” in each case.

Regarding `O=c1n(CCCN2CCN(c3cccc(Cl)c3)CC2)nc2ccccn12`, the Potency entry in experiment [1] and in experiment [2] was “inactive” in each case.

As for `CC(CCc1ccc2c(c1)OCO2)NN` (centres undefined), the Potency entry in experiment [1] and in experiment [2] was “inactive” each time.

On to `COC(=O)C1=C(C)NC(C)=C(C(=O)OCCc2ccc(N3CCN(C(c4ccccc4)c4ccccc4)CC3)cc2)C1c1cccc([N+](=O)[O-])c1` (centres undefined), for which the Potency entry in experiment [1] and in experiment [2] was “inactive” in each case.

As for `Nc1nc2ccccc2n1Cc1ccc(F)cc1`, the Potency entry in experiment [1] and in experiment [2] was “inactive” throughout.

On to `CCCc1ccc(OCC(=O)N2CCN(C(=O)COc3ccc(CCC)cc3OC)CC2)c(OC)c1`, for which the Potency result in experiment [1] and in experiment [2] was “inactive” in each case.

`O=C(CS)Nc1ccccc1`: the Potency entry in experiment [1] and in experiment [2] was “inactive” throughout.

As to `CC(=O)c1ccc(C(C)=O)cc1`, the Potency result in experiment [1] and in experiment [2] was “inactive” throughout.

For the compound `Nc1cc(Cl)c(O)c(Cl)c1`, the Potency entry in experiment [1] and in experiment [2] was “inactive” in each case.

On to `Brc1nc2ccccc2s1`, for which the Potency result in experiment [1] and in experiment [2] was “inactive” each time.

As for `CCC(=O)C(=O)CC`, the Potency entry in experiment [1] and in experiment [2] was “inactive” throughout.

In the case of `COC(=O)CCS`, the Potency result in experiment [1] and in experiment [2] was “inactive” each time.

Regarding `O=S1(=O)c2cccc3cccc(c23)N1CCCN1CCN(c2ccc(F)cc2)CC1`, the Potency result in experiment [1] and in experiment [2] was “inactive” each time.

Turning to `CCCC(C)C=O` (centres undefined), the Potency result in experiment [1] and in experiment [2] was “inactive” each time.

`CC(=O)CC(C)C`: the Potency entry in experiment [1] and in experiment [2] was “inactive” in each case.

For `O=NN(CCCl)C(=O)NCCCl`, the Potency entry in experiment [1] and in experiment [2] was “inactive” throughout.

As for `O=C1c2ccccc2C(=O)c2c(O)ccc(O)c21`, the Potency entry in experiment [1] and in experiment [2] was “inactive” each time.

In the case of `Cc1ccccc1N=C(N)Nc1ccccc1C`, the Potency result in experiment [1] and in experiment [2] was “inactive” in each case.

For the compound `CC(O)CN` (centres undefined), the Potency entry in experiment [1] and in experiment [2] was “inactive” throughout.

Regarding `CC(=O)Oc1ccc(C(C)=O)cc1`, the Potency entry in experiment [1] and in experiment [2] was “inactive” throughout.

With `NC(=O)/N=N/C(N)=O`, the Potency entry in experiment [1] and in experiment [2] was “inactive” in each case.

As to `Nc1ccc2cc(S(=O)(=O)O)cc(O)c2c1N=Nc1ccccc1C(F)(F)F`, the Potency result in experiment [1] and in experiment [2] was “inactive” throughout.

With `CC(=O)CCC(=O)O`, the Potency result in experiment [1] and in experiment [2] was “inactive” throughout.

For `CCCCCCCC(C)=O`, the Potency entry in experiment [1] and in experiment [2] was “inactive” in each case.

As to `CCCC(=O)O[C@]1(C(=O)CC)CC[C@H]2[C@@H]3CCC4=CC(=O)CC[C@]4(C)[C@H]3[C@@H](O)C[C@@]21C`, the Potency entry in experiment [1] and in experiment [2] was “inactive” throughout.

Take `O=C1CCC(=O)N1`: the Potency result in experiment [1] and in experiment [2] was “inactive” throughout.

On to `CCCCCC(CC)OC(=O)CCCOc1ccc(Cl)cc1Cl` (centres undefined), for which the Potency result in experiment [1] and in experiment [2] was “inactive” throughout.

As to `CCOC(=O)c1ccccc1OC`, the Potency entry in experiment [1] and in experiment [2] was “inactive” throughout.

`Brc1c2ccccc2cc2ccccc12`: the Potency entry in experiment [1] and in experiment [2] was “inactive” throughout.

Take `O=c1[nH]cccc1O`: the Potency result in experiment [1] and in experiment [2] was “inactive” throughout.

In the case of `CCCCCCCCCCCC[N+](C)(C)CCCCCCCCCCCC`, in experiment [1], the Potency was 40.3 µM (active). The Potency entry in experiment [2] was “inactive”.

As to `CC(C)CCCO`, the Potency result in experiment [1] and in experiment [2] was “inactive” throughout.

With `CCC(C(=O)OCCN(CC)CC)c1ccccc1` (centres undefined), the Potency result in experiment [1] and in experiment [2] was “inactive” in each case.

For the compound `OCc1ccccc1O`, the Potency entry in experiment [1] and in experiment [2] was “inactive” throughout.

In the case of `CC[C@@]1(O)C(=O)OCc2c1cc1n(c2=O)Cc2c-1nc1ccccc1c2/C=N/OC(C)(C)C`, the Potency entry in experiment [1] and in experiment [2] was “inactive” in each case.

As for `COc1ccccc1OCCNCC(O)COc1cccc2[nH]c3ccccc3c12` (centres undefined), the Potency result in experiment [1] and in experiment [2] was “inactive” throughout.

As for `C[N+]1(CC2COC(c3ccccc3)(C3CCCCC3)O2)CCCCC1` (centres undefined), the Potency entry in experiment [1] and in experiment [2] was “inactive” each time.

For `CCc1cccc(CC)c1NC(=O)C(=O)O`, the Potency result in experiment [1] and in experiment [2] was “inactive” each time.

As to `Cc1cc(C)c(C)c(O)c1`, the Potency entry in experiment [1] and in experiment [2] was “inactive” throughout.

Turning to `CCC/C=C/C=O`, the Potency entry in experiment [1] and in experiment [2] was “inactive” in each case.

For the compound `CC(N)CN` (centres undefined), the Potency result in experiment [1] and in experiment [2] was “inactive” in each case.

For the compound `CCCCCCCCCCCCC1CO1` (centres undefined), the Potency entry in experiment [1] and in experiment [2] was “inactive” throughout.

`C=CCOCC(O)CO` (centres undefined): the Potency result in experiment [1] and in experiment [2] was “inactive” in each case.

Consider `CCCCCCCCCC(C)=O`, for which the Potency entry in experiment [1] and in experiment [2] was “inactive” each time.

In the case of `NCCc1ccn[nH]1`, the Potency result in experiment [1] and in experiment [2] was “inactive” each time.

As for `Cc1cccc(C)c1OCC(=O)N[C@@H](Cc1ccccc1)[C@@H](O)C[C@H](Cc1ccccc1)NC(=O)[C@H](C(C)C)N1CCCNC1=O`, the Potency entry in experiment [1] and in experiment [2] was “inactive” in each case.

As for `Cc1ccccc1S(=O)(=O)O`, the Potency entry in experiment [1] and in experiment [2] was “inactive” throughout.

As to `CCCC(=O)OCCC(C)CCC=C(C)C` (centres undefined), the Potency result in experiment [1] and in experiment [2] was “inactive” throughout.

As for `O=C(NC1CCN(CCc2c[nH]c3ccccc23)CC1)c1ccccc1`, the Potency entry in experiment [1] and in experiment [2] was “inactive” throughout.
